Screens deposited in PubChem by National Center for Advancing Translational Sciences (NCATS).
LmPK inhibitor: qHTS Assay for Inhibitors of Leishmania Mexicana Pyruvate Kinase (LmPK) | Q27686 | purified LmPK, Kinase-Glo ATP luminescence, 1 h | Potency, µM (highest dose often 57.5 µM), usual class: inhibitors | hit rate 0.37% among 290,000
Target sequence (Q27686 whole entry, looked up): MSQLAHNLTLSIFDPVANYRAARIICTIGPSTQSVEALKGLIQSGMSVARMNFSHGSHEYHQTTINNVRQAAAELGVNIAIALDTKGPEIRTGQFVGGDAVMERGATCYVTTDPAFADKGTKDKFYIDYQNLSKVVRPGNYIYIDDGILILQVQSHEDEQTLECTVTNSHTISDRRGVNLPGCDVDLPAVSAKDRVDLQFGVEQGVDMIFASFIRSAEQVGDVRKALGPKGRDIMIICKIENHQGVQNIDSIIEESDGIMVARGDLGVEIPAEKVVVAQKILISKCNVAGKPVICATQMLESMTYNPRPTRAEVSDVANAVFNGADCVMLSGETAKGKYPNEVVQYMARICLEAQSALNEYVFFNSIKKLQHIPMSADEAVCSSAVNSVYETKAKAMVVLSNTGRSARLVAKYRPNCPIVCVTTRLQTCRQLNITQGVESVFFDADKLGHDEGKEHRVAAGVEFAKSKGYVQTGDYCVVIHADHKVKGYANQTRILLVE
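Pyruvate kinase activity monitored as ATP production (luciferase luminescence). Conditions: 0.1 nM enzyme, 0.5 mM PEP, 0.1 mM ADP, 1 h, RT; normalized against uninhibited and no-enzyme wells.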
TbPYK inhibitor: qHTS of Trypanosoma Brucei Inhibitors; TbPYK enzyme, Kinase-Glo Plus ATP luminescence, 45 min; Potency, µM (titrated, usually from 76.8 µM), hits mostly inhibitors; hit rate 0.12% among 410,000; also: nearly all actives have a fitted effect of over 50% in size
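Screened from lowest to highest concentration, compounds were pinned into TbPYK/substrate mixtures, and ADP (130 uM final) was added. Plates sat at room temperature for 45 min prior to Kinase-Glo Plus detection by luminescence.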
RE007 growth inh: qHTS Assay for Inhibitors of the HIV-1 protein Vpr | AID 651644, 2012 | S. pombe RE007 Vpr strain, BacTiter-Glo ATP luminescence, 24 h | hit rate 0.21% among 360,000 | Potency, µM (highest dose often 92.2 µM), hits mostly inhibitors; active = well fitted falling curve with a large enough effect; inconclusive = small, poorly fitted or top-dose-only effect; inactive = no such curve, though single readings can be large or run the other way; also: nearly all actives have a fitted effect of over 50% in size
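Fission yeast RE007 carrying one integrated HIV-1 vpr copy, seeded at OD 0.01 in PMG+AL medium with 23 nL pinned compound. Grown 24 h at 30 degrees; viability read by BacTiter-Glo luminescence after 5 min.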
Cycloheximide cs: Cycloheximide Counterscreen for Small Molecule Inhibitors of Shiga Toxin; cell reporter, cycloheximide protein synthesis inhibition counterscreen; max response, %; hit rate 12% among 300,000; in the data active = max response mostly above about 13%, no sharp cut-off; inactive = mostly below about 14%; also: read at 38.3 µM for the half of the compounds with a filed dose
FBPA Giardia inh: qHTS Assay for Inhibitors of Fructose-1,6-bisphosphate Aldolase from Giardia Lamblia. Potency, µM (top dose mostly 59.6 µM), most hits filed as inhibitors. A8B2U2. hit rate 0.71% among 290,000. purified Giardia FBPA; also: nearly all actives have a fitted effect of over 55% in size
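Giardia FBPA (40 nM reagent) was preincubated 10 min at RT with compound (up to 57.5 uM final), then substrate plus GAPDH/TPI/NAD/arsenate coupling system with diaphorase/resazurin was added; resorufin fluorescence (525/598 nm) was read after 20 min.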
Shiga inhibitor: A qHTS for Small Molecule Inhibitors of Shiga Toxin | Vero cells, Shiga toxin protein synthesis inhibition reporter | inhibition, % at 38.7 µM | hit rate 9.2% among 290,000; in the data active = inhibition mostly above about 28%, no sharp cut-off; inactive = mostly below about 43%
Of the large screens only hits and unclear results are named; the others gave an inactive call. Many of the other results were omitted from the sample, so hits are more common in it than they were. Unless noted, calls follow the shape of the dose curve; as a rule, active = well fitted curve in the direction sought with a large enough effect; inconclusive = small, poorly fitted or top-dose-only effect, or another doubt; inactive = no such curve, though single readings can be large; an effect the other way counts as inactive or inconclusive.

CC(/C=C/c1ccc(N(C)C)cc1)=N\N=C1\NC(=O)CC(C(=O)Nc2ccccc2)S1 (configuration not stated)	Cycloheximide cs 49, Shiga inhibitor 63
COC(=O)c1ccc(NC(=O)c2ccc3c(c2)OCO3)cc1	Cycloheximide cs 24, Shiga inhibitor 43
O=C(Cc1ccccc1[N+](=O)[O-])NCCc1ccc(F)cc1	none
O=C(Cc1c(Cl)cccc1Cl)OCc1ccccn1	Cycloheximide cs 25, Shiga inhibitor 59
C[C@H]1OC(OC2C(O)[C@@H](O)C(OC3C(O)[C@@H](O)C(O)O[C@@H]3CO)O[C@@H]2CO)[C@H](O)C(O)C1N[C@H]1C=C(CO)[C@@H](O)[C@H](O)C1O (some centres not stated)	none (no result: LmPK inhibitor, RE007 growth inh)
O=C(Nc1ccc2c(c1)OCO2)c1ccccc1	Cycloheximide cs 53, Shiga inhibitor 87
CCCCNC(=S)NNC(=O)c1csc(CC)c1	Shiga inhibitor 34
O=C(CC(=O)c1ccccc1)Nc1ccc2c(c1)OCCO2	Cycloheximide cs 43, Shiga inhibitor 74
Nc1ccc(N=Nc2ccc(O)cc2)c(N)n1	none (no result: LmPK inhibitor, Cycloheximide cs, FBPA Giardia inh, Shiga inhibitor)
O=c1c2ccccc2ncn1CCCSc1ccc(Cl)cc1	none
O=C(OCc1c(Cl)cccc1Cl)c1ccccn1	none
Cc1ccc(NC(=O)COC(=O)c2cc(Cl)cc(Cl)c2)c(Br)c1	none (no result: RE007 growth inh)
COc1ccc(N=Nc2ccc(N)nc2N)cc1	Cycloheximide cs 70, Shiga inhibitor 107
CCCOc1ccc(NC(=O)C2CC(=O)N/C(=N/N=C(C)/C=C/c3ccc(N(C)C)cc3)S2)cc1 (configuration not stated)	Cycloheximide cs 40, Shiga inhibitor 82
Cc1ccccc1-c1csc(N)n1	none (no result: LmPK inhibitor, Cycloheximide cs, FBPA Giardia inh, Shiga inhibitor)
CN(C)c1c([N+](=O)[O-])cc(N2C(=O)C=CC2=O)cc1[N+](=O)[O-]	TbPYK inhibitor 7.9µM (no result: LmPK inhibitor, Cycloheximide cs, FBPA Giardia inh, Shiga inhibitor)
COc1ccccc1OCCSc1nc(N)cc(N)n1	Shiga inhibitor active
O=C(/C=C/c1ccccc1[N+](=O)[O-])NCCc1ccc(F)cc1	Cycloheximide cs 24
O=C(Nc1ccc(F)c(Cl)c1)c1ccc2c(c1)OCO2	Cycloheximide cs 51, Shiga inhibitor 105
Nc1n[nH]c(N)c1N=Nc1ccccc1	none
CC(C)(C)c1ccc(C(=O)Nc2cccc([N+](=O)[O-])c2)cc1	Cycloheximide cs 86, Shiga inhibitor 96
Cn1c(=O)c(=O)n(C)c2cc([N+](=O)[O-])c([N+](=O)[O-])cc21	none
Cc1ccc(NC(=O)c2ccc3c(c2)OCCO3)cc1	none (no result: FBPA Giardia inh)
O=C(CSc1nnc(Cc2ccccc2)n1Cc1ccccc1)NCc1ccco1	Shiga inhibitor 23
Cc1cc(C)nc(NS(=O)(=O)c2ccc(N/C=C/C(=O)c3ccc(Cl)cc3)cc2)n1	Cycloheximide cs 11
OCC1OC(Nc2ccccc2C=NO)C(O)C1O (configuration not stated)	none (no result: LmPK inhibitor, Cycloheximide cs, FBPA Giardia inh, Shiga inhibitor)
S=C(Nc1ccc(Br)cc1)Nc1ccc2c(c1)OCCO2	Cycloheximide cs 58, Shiga inhibitor 103
O=C(NNC(=O)c1ccccc1OCc1ccccc1Cl)c1csc(N2CCOCC2)n1	Cycloheximide cs 10 (no result: FBPA Giardia inh)
CCc1cc(C(=O)Nc2ccc(C)cc2Br)cs1	Cycloheximide cs 57, Shiga inhibitor 71
Cc1cccc(NC(=S)NNC(=O)c2csc(C(C)C)c2)c1	Cycloheximide cs 42, Shiga inhibitor 42
Cc1ccccc1-n1c(C)cc(/C=N/Nc2ccc([N+](=O)[O-])cn2)c1C	Cycloheximide cs 36, Shiga inhibitor 91
CCC(=O)Nc1ccc2c(c1)OCCO2	none
O=C(CSc1nnc(CNc2ccc(Cl)cc2)n1Cc1ccccc1)NCc1ccco1	Cycloheximide cs 14
CN(C)C(Cc1ccccc1)C(=O)c1ccccc1 (configuration not stated)	Cycloheximide cs 33, Shiga inhibitor 65
O=c1cc(-c2ccc(F)cc2)[nH][nH]1	none
Nc1cc(N)nc(SCCOc2ccccc2F)n1	Cycloheximide cs 70, Shiga inhibitor 121
CC(C)c1ccc([C@@H]2O[C@H](CCc3ccccc3)CC3=C2C(=O)OC(C)(C)O3)cc1	none (no result: LmPK inhibitor, Cycloheximide cs, FBPA Giardia inh, Shiga inhibitor)
O=[N+]([O-])c1ccc(N/N=C/c2ccc(OCc3cccc4ccccc34)cc2)nc1	Cycloheximide cs 18
COc1ccc(N=Nc2ccc(CO)cc2)cc1	none (no result: LmPK inhibitor, Cycloheximide cs, FBPA Giardia inh, Shiga inhibitor)
O=C(Cn1cnc2c(NC(=O)OCc3ccccc3)ncnc21)NCCN1CCOCC1	none (no result: LmPK inhibitor, Cycloheximide cs, FBPA Giardia inh, Shiga inhibitor)
Cc1ccc(C)c(C(=O)CSc2n[nH]c(C)n2)c1	TbPYK inhibitor inconclusive, FBPA Giardia inh inconclusive
COc1ccccc1OCC#CCSc1ncccn1	Cycloheximide cs 24
O=C(Nc1ccc2c(c1)OCCO2)c1ccc(Cl)cc1Cl	Cycloheximide cs 24 (no result: Shiga inhibitor)
O=c1cc(-c2ccc(C3CCCCC3)cc2)[nH][nH]1	Cycloheximide cs 22
COc1ccc(N/C=C2\CCc3ccccc3C2=O)cc1	LmPK inhibitor 13µM, TbPYK inhibitor inconclusive, RE007 growth inh inconclusive, FBPA Giardia inh 11µM
COc1ccc(N/C=C2\CCOC2=O)cc1	none
O=C(Nc1cccc(Cl)c1)c1ccc2c(c1)OCCO2	Cycloheximide cs 32, Shiga inhibitor 60
CCN(CC)S(=O)(=O)c1ccc(N2CCN(C)CC2)c(NC(=O)COc2ccc(F)cc2Cl)c1	none (no result: LmPK inhibitor, Cycloheximide cs, FBPA Giardia inh, Shiga inhibitor)
COc1ccc2c(c1)CC/C(=C\Nc1ccc3c(c1)OCO3)C2=O	Cycloheximide cs 77, FBPA Giardia inh 7.9µM
O=C(Nc1ccc2c(c1)OCCO2)c1cnn(-c2ccccc2)n1	RE007 growth inh inconclusive (no result: LmPK inhibitor, Cycloheximide cs, FBPA Giardia inh, Shiga inhibitor)
CCOC(=O)N/N=C1/C[C@@H](O)[C@@H](O)[C@@H]2[C@@H]3C(=O)N(C[C@@H]4CCCO4)C(=O)[C@H]3CC[C@@H]12	none (no result: LmPK inhibitor, TbPYK inhibitor, RE007 growth inh, Cycloheximide cs, Shiga inhibitor)
Nc1[nH]c(=O)[nH]c(=O)c1N=Nc1ccccc1Cl	none
Cc1onc(-c2ccccc2)c1C(=O)Nc1ccc(S(=O)(=O)NC(C)(C)C)cc1	none
Nc1n[nH]c(N)c1N=Nc1ccccc1F	Cycloheximide cs 17
